According to PubChem BioAssay AID1159580 (chemical genetic matrix, 2015):
Among all 5,500 compounds or so, about 2,000 (36%) were called active. Not shown: some 18% with an inconclusive outcome. Cut-off read from the data, not from the text of the source: active = normalized growth mostly below about 0.91 (no sharp cut-off); inconclusive = no clear call, values can overlap the other calls; inactive = mostly above about 0.92. Some of the results follow.

Assay: chemical genetic growth profiling, strain panel (AID 1159580);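 note: tested at 20 µM; growth read once vehicle control cultures reached saturation at 30 °C; 1 = growth at the plate median or of vehicle wells; lower values mean less growth of the strain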
Details: S. cerevisiae deletion strains, growth OD
[1] = locus YAR019C, strain CDC15, hits give low values
[2] = locus YBL105C, strain PKC1, hits give low values
[3] = locus YBR135W, strain CKS1, hits give low values
[4] = locus YBR136W, strain MEC1, hits give low values
[5] = locus YBR160W, strain CDC28, hits give low values
[6] = locus YDL017W, strain CDC7, hits give low values
[7] = locus YDL028C, strain MPS1, hits give low values
[8] = locus YDL101C, strain DUN1, hits give low values
[9] = locus YDL108W, strain KIN28, hits give low values
[10] = locus YDL132W, strain cdc53, hits give low values
[11] = locus YDL214C, strain PRR2, hits give low values
[12] = locus YDR052C, strain DBF4, hits give low values
[13] = locus YDR054C, strain cdc34, hits give low values
[14] = locus YDR226W, strain ADK1, hits give low values
[15] = locus YDR477W, strain SNF1, hits give low values
[16] = locus YER123W, strain YCK3, hits give low values
[17] = locus YER133W, strain GLC7, hits give low values
[18] = locus YFL009W, strain cdc4, hits give low values
[19] = locus YFL029C, strain CAK1, hits give low values
[20] = locus YFR003C, strain YPI1, hits give low values
[21] = locus YFR019W, strain FAB1, hits give low values
[22] = locus YFR028C, strain CDC14, hits give low values
[23] = locus YGR040W, strain KSS1, hits give low values
[24] = locus YGR052W, strain FMP48, hits give low values
[25] = locus YGR092W, strain DBF2, hits give low values
[26] = locus YHR030C, strain SLT2, hits give low values
[27] = locus YHR079C, strain IRE1, hits give low values
[28] = locus YHR082C, strain KSP1, hits give low values
[29] = locus YHR205W, strain SCH9, hits give low values
[30] = locus YIL147C, strain SLN1, hits give low values
[31] = locus YJL095W, strain BCK1, hits give low values
[32] = locus YJL128C, strain PBS2, hits give low values
[33] = locus YJL157C, strain FAR1, hits give low values
[34] = locus YJR016C, strain ILV3, hits give low values
[35] = locus YJR066W, strain TOR1 (second series), hits give low values
[36] = locus YJR066W, strain TOR1, hits give low values
[37] = locus YKL048C, strain ELM1, hits give low values
[38] = locus YKL067W, strain YNK1, hits give low values
[39] = locus YKL101W, strain HSL1, hits give low values
[40] = locus YKL193C, strain SDS22, hits give low values
[41] = locus YKL203C, strain TOR2, hits give low values
[42] = locus YLR113W, strain HOG1, hits give low values
[43] = locus YLR133W, strain CKI1, hits give low values
[44] = locus YLR403W, strain SFP1, hits give low values
[45] = locus YML070W, strain DAK1, hits give low values
[46] = locus YMR001C, strain CDC5, hits give low values
[47] = locus YMR205C, strain PFK2 (second series), hits give low values
[48] = locus YMR277W, strain FCP1, hits give low values
[49] = locus YNL006W, strain LST8, hits give low values
[50] = locus YNL020C, strain ARK1, hits give low values
[51] = locus YNL161W, strain CBK1, hits give low values
[52] = locus YNL183C, strain NPR1, hits give low values
[53] = locus YNL207W, strain RIO2, hits give low values
[54] = locus YNL222W, strain SSU72, hits give low values
[55] = locus YNL307C, strain MCK1 (second series), hits give low values
[56] = locus YOL078W, strain AVO1, hits give low values
[57] = locus YOL136C, strain PFK27, hits give low values
[58] = locus YOR061W, strain CKA2, hits give low values
[59] = locus YOR119C, strain RIO1, hits give low values
[60] = locus YOR231W, strain MKK1, hits give low values
[61] = locus YOR329C, strain SCD5, hits give low values
[62] = locus YPL031C, strain PHO85, hits give low values
[63] = locus YPL153C, strain RAD53, hits give low values
[64] = locus YPL204W, strain HRR25, hits give low values
[65] = locus YPL209C, strain IPL1, hits give low values
[66] = locus YPL256C, strain CLN2, hits give low values
[67] = locus YPR025C, strain CCL1, hits give low values
[68] = locus YPR106W, strain ISR1, hits give low values
[69] = locus YPR111W, strain DBF20, hits give low values
[70] = strain NNK1, hits give low values
[71] = strain TSCII, hits give low values

Measured: normalized growth

CC(=O)Nc1ccc(S(=O)(=O)Nc2ccccc2Oc2ccc(Cl)cc2Cl)cc1
inactive: [1] 0.998 | [2] 0.996 | [3] 0.993 | [4] 0.993 | [5] 0.996 | [6] 0.997 | [7] 0.995 | [8] 1 | [9] 0.999 | [10] 0.995 | [11] 0.984 | [12] 0.993 | [13] 0.986 | [14] 1 | [15] 0.983 | [16] 1.02 | [17] 0.991 | [18] 0.993 | [19] 0.985 | [20] 0.999 | [21] 0.993 | [22] 0.993 | [23] 0.986 | [24] 1.09 | [25] 1 | [26] 1 | [27] 1.01 | [28] 1.04 | [29] 0.987 | [30] 0.992 | [31] 1.03 | [32] 0.965 | [33] 0.992 | [34] 0.996 | [35] 0.97 | [36] 1.01 | [37] 0.986 | [38] 0.985 | [39] 0.98 | [40] 0.994 | [41] 1.04 | [42] 0.959 | [43] 0.98 | [44] 0.995 | [45] 1.01 | [46] 0.999 | [47] 0.99 | [48] 0.995 | [49] 0.999 | [50] 0.992 | [51] 0.995 | [52] 1.01 | [53] 0.995 | [54] 0.995 | [55] 1.01 | [56] 0.995 | [57] 1 | [58] 0.98 | [59] 0.994 | [60] 0.994 | [61] 0.999 | [62] 0.995 | [63] 0.994 | [64] 0.996 | [65] 0.998 | [66] 0.929 | [67] 0.996 | [68] 0.998 | [69] 0.99 | [70] 0.994 | [71] 0.999

Cc1ccc(NC(=O)c2ccccc2N=Cc2cc(Cl)cc(Cl)c2O)c(N=Cc2cc(Cl)cc(Cl)c2O)c1
active: [11] 0.459 | [15] 0.284 | [16] 0.252 | [17] 0.365 | [21] 0.598 | [23] 0.377 | [24] 0.363 | [25] 0.123 | [26] 0.213 | [27] 0.201 | [28] 0.293 | [29] 0.166 | [31] 0.218 | [33] 0.272 | [35] 0.51 | [36] 0.237 | [37] 0.422 | [38] 0.359 | [39] 0.387 | [41] 0.37 | [42] 0.247 | [43] 0.28 | [44] 0.131 | [45] 0.32 | [47] 0.348 | [50] 0.198 | [52] 0.254 | [55] 0.188 | [57] 0.25 | [58] 0.197 | [59] 0.39 | [60] 0.255 | [62] 0.291 | [63] 0.324 | [64] 0.313 | [66] 0.294
inactive: [1] 0.926 | [2] 0.926 | [3] 0.921 | [4] 0.927 | [5] 0.934 | [6] 0.927 | [7] 0.927 | [8] 0.962 | [9] 0.925 | [10] 0.937 | [12] 0.93 | [13] 0.911 | [14] 0.925 | [18] 0.93 | [19] 0.909 | [20] 0.913 | [22] 0.933 | [30] 0.914 | [32] 0.885 | [34] 0.934 | [40] 0.924 | [46] 0.925 | [48] 0.935 | [49] 0.931 | [51] 0.906 | [53] 0.922 | [54] 0.929 | [56] 0.928 | [61] 0.913 | [65] 0.929 | [67] 0.928 | [68] 0.936 | [69] 0.916 | [70] 0.91 | [71] 0.922
